According to PubChem BioAssay (NCI):
This is part of a sample that, as a whole, favours compounds with a hit. Of some 79,000 tested, about 15% had one in any assay. Cut-off read from the data, not from the text of the source: active = growth inhibition above about 70%; inactive = the rest.

Columns and labels:
[1] = NCI Yeast Anticancer Drug Screen. Data for the rad50 strain (AID 155);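 note: 0% = growth of vehicle-only cultures of the same strain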; details: S. cerevisiae rad50 strain growth inhibition; at 50.0 µM; active compounds read high
How it was run: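 Vehicle-treated cultures provide the reference for the growth inhibition reported for compound-exposed, repair-deficient yeast.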

[2] = NCI Yeast Anticancer Drug Screen. Data for the mec2-1 strain (AID 157); details: S. cerevisiae mec2-1 strain, at 50.0 µM, active compounds read high
How it was run: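 Readout is yeast growth inhibition, normalised to vehicle-treated controls, in the mec2-1 strain exposed to compound.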

[3] = NCI Yeast Anticancer Drug Screen. Data for the sgs1 mgt1 strain (AID 161);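 note: 0% = growth of cultures given vehicle only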; details: S. cerevisiae sgs1 mgt1 strain, at 50.0 µM, active compounds read high
How it was run: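 Percent growth inhibition was derived by comparing compound-exposed mutant yeast with vehicle-exposed cultures. The strain carries alterations in DNA damage repair.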

[4] = NCI Yeast Anticancer Drug Screen. Data for the cln2 rad14 strain (AID 165);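 note: 0% = growth equal to vehicle treated cultures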; details: S. cerevisiae cln2 rad14 strain, at 50.0 µM, active compounds read high
How it was run: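 Relative to vehicle controls, growth inhibition of compound-treated cln2 rad14 yeast was recorded.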

[5] = NCI Yeast Anticancer Drug Screen. Data for the bub3 strain (AID 167); details: S. cerevisiae bub3 mutant strain, at 50.0 µM, active compounds read high
How it was run: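 Mutant yeast screening strain plus compound; vehicle-treated cultures serve as the 0% inhibition reference.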

[6] = NCI Yeast Anticancer Drug Screen. Data for the mlh1 rad18 strain (AID 175); details: S. cerevisiae mlh1 rad18 strain growth inhibition; at 50.0 µM; active compounds read high
How it was run: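 Test agents were incubated with a yeast strain of defined genotype (DNA damage repair defect). Inhibition of growth was derived by comparison with vehicle-exposed cultures.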

Measured: growth inhibition

CCC1OC2(C)CC(C#N)(C#N)C1(C#N)C(=N)O2 (configuration not stated)
inactive: [1] 0.6% | [2] -3.9% | [3] -46.4% | [4] -8.2% | [5] -31.4% | [6] -10.7%

N#Cc1nc(C(F)(F)F)oc1N
inactive: [1] -2.6% | [2] -1% | [3] -0.95% | [4] -7.85% | [5] -3.3% | [6] -42.4%

COC(=O)C(Cc1nc2ccccc2[nH]c1=O)C(=O)C(=O)Nc1cc(C(F)(F)F)ccc1Cl (configuration not stated)
inactive: [1] 5.3% | [2] -18.5% | [3] 19.4% | [4] 4.65% | [5] 2.4% | [6] 11.4%

CC1(C)Oc2ccc3c(=O)cc(-c4ccc(F)cc4)oc3c2C1C(=O)O (configuration not stated)
inactive: [1] -2.3% | [2] -16.6% | [3] -12.2% | [4] -9.1% | [5] 8.1% | [6] -28.8%

COC(=O)C(=O)C(C(=O)C(=O)Nc1nc2ccc(C)cc2s1)c1nc2ccc([N+](=O)[O-])cc2[nH]c1=O (configuration not stated)
inactive: [1] 56.1% | [2] 15.4% | [3] 22.1% | [4] -30.6% | [5] 26.1% | [6] 20.2%

CC(=O)C1=C(C)N2C(=NC3=C(CCc4ccccc43)C2c2ccc(Cl)cc2)S1 (configuration not stated)
inactive: [1] 25.9% | [2] -14.6% | [3] 6.85% | [4] 6.25% | [5] -6.9% | [6] 1.5%

OCc1ccccn1
inactive: [1] -10.7% | [2] 3.45% | [3] -4.65% | [4] -0.25% | [5] -3.95% | [6] 16.7%
